Consider seven compounds from ChEMBL document CHEMBL1961873, “Compounds: GSK PKIS; Assays: Nanosyn kinase panel” (2012).

The target of test [1] is T1, Aurora kinase A (Homo sapiens) (UniProt O14965).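 Note: values are mean percent inhibition.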
T1 sequence (whole entry): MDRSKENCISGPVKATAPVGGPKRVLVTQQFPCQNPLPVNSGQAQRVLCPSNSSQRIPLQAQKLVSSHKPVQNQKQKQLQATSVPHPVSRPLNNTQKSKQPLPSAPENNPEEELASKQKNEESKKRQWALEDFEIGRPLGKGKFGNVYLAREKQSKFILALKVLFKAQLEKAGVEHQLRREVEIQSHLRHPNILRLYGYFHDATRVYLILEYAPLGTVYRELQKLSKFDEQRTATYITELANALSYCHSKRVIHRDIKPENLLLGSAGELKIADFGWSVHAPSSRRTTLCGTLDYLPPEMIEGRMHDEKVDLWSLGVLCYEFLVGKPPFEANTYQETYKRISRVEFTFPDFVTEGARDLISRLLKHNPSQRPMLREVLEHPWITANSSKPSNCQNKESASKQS
The conditions noted are these: at 1 µM.

In test [2] the target is Aurora kinase B (Homo sapiens) (UniProt Q96GD4). The conditions noted are these: at 0.1 µM.
Chain of Aurora kinase B (Homo sapiens) (Q96GD4 whole entry): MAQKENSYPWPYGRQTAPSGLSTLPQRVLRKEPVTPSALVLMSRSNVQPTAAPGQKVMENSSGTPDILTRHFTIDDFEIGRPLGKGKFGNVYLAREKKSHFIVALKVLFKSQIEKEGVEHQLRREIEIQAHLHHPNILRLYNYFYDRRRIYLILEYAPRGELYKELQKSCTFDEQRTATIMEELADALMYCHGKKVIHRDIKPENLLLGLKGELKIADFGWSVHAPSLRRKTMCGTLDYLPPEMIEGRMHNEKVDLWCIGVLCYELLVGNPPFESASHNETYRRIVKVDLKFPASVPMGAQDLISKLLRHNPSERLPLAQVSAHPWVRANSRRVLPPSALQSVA
For test [3] the target is unchanged. The conditions noted are these: at 1 µM.
In test [4] the target is T2, Aurora kinase C (Homo sapiens) (UniProt Q9UQB9).
T2 sequence (whole entry): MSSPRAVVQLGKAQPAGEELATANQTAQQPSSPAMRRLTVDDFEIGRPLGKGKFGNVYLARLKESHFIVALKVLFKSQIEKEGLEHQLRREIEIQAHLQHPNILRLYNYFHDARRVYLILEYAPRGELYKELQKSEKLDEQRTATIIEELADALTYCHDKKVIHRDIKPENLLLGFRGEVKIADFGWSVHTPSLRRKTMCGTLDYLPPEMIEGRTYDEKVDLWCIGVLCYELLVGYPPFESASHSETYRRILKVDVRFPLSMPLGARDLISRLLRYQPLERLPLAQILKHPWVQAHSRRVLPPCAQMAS
The conditions noted are these: at 0.1 µM.

Test [5] deals with T2, Aurora kinase C (Homo sapiens). The conditions noted are these: at 1 µM.
Test [6] addresses Serine/threonine-protein kinase 10 (Homo sapiens) (UniProt O94804). The conditions noted are these: at 0.1 µM.
The target is the same in test [7]. The conditions noted are these: at 1 µM.
In test [8] the target is T3, Mitogen-activated protein kinase kinase kinase kinase 2 (Homo sapiens) (UniProt Q12851).
T3 sequence (whole entry): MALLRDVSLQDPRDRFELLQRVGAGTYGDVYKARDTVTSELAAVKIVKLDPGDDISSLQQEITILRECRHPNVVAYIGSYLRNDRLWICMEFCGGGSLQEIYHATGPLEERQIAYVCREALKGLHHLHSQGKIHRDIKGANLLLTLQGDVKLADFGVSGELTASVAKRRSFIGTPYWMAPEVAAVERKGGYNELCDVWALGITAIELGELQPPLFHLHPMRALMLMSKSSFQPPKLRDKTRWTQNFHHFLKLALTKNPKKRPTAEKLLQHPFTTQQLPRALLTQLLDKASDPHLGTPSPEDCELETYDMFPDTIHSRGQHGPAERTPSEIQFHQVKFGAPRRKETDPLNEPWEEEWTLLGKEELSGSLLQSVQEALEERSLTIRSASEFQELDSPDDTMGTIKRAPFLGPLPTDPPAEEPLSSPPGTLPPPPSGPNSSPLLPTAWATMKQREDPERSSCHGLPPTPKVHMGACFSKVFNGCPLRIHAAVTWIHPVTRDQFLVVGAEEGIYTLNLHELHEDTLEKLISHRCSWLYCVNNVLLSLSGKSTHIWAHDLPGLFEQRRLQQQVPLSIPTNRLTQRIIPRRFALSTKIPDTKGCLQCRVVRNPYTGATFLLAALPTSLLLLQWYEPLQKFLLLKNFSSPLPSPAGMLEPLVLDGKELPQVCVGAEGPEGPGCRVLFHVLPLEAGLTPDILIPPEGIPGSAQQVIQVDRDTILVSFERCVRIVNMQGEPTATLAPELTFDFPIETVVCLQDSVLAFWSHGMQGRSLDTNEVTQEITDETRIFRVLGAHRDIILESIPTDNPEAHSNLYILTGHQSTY
The conditions noted are these: at 0.1 µM.

The target in test [9] is T3, Mitogen-activated protein kinase kinase kinase kinase 2 (Homo sapiens). The conditions noted are these: at 1 µM.
In test [10] the target is Mitogen-activated protein kinase kinase kinase kinase 4 (Homo sapiens) (UniProt O95819). The conditions noted are these: at 0.1 µM.
Chain of Mitogen-activated protein kinase kinase kinase kinase 4 (Homo sapiens) (O95819 2-1239 limits assumed): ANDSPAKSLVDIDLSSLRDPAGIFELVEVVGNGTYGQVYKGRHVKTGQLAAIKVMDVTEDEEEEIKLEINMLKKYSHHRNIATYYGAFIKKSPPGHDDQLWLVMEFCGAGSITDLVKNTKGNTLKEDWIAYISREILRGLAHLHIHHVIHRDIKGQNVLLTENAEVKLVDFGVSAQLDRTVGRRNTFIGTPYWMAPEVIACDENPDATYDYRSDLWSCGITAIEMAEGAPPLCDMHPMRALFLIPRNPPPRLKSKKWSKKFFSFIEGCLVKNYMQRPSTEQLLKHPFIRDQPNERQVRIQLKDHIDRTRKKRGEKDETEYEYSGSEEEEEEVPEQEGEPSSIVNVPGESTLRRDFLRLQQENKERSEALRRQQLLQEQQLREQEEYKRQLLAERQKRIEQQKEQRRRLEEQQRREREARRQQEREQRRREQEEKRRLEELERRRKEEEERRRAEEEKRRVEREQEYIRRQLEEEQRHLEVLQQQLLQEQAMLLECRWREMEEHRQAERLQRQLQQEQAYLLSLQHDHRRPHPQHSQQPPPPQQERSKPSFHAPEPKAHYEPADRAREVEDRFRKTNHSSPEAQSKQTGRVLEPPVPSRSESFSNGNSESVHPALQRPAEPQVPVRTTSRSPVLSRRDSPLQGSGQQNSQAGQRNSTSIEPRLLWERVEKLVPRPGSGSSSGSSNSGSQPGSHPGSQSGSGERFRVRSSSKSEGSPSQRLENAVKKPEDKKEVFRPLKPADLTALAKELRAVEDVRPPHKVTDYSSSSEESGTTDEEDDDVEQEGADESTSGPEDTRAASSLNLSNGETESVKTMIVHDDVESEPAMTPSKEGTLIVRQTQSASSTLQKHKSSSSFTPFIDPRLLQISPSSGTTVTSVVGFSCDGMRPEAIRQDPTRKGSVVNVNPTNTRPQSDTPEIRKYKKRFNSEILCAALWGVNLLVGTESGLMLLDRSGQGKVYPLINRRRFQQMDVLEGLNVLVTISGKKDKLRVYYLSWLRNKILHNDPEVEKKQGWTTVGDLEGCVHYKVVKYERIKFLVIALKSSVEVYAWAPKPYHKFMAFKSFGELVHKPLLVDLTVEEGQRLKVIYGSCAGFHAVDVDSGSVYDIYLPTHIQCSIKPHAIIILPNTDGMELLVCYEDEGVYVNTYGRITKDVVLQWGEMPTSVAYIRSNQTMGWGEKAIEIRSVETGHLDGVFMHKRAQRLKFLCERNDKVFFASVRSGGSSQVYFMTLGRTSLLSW
The target is the same in test [11]. The conditions noted are these: at 1 µM.
The target of test [12] is Dual specificity mitogen-activated protein kinase kinase 1 (Homo sapiens) (UniProt Q02750). The conditions noted are these: at 0.1 µM.
Chain of Dual specificity mitogen-activated protein kinase kinase 1 (Homo sapiens) (Q02750 whole entry): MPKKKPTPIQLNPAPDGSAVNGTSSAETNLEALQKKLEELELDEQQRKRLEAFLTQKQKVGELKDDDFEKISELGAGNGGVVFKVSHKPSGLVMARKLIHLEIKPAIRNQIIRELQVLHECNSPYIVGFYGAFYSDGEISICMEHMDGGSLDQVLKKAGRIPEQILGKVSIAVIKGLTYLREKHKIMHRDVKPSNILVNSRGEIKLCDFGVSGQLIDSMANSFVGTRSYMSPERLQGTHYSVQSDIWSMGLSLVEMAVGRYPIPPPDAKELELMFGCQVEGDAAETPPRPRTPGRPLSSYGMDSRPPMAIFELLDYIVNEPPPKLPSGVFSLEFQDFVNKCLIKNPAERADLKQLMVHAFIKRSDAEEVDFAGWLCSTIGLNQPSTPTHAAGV
The target is the same in test [13]. The conditions noted are these: at 1 µM.
Test [14] addresses Misshapen-like kinase 1 (Homo sapiens) (UniProt Q8N4C8). The conditions noted are these: at 0.1 µM.
Test [15] has the same target. The conditions noted are these: at 1 µM.
The target in test [16] is T4, Serine/threonine-protein kinase 4 (Homo sapiens) (UniProt Q13043).
T4 sequence (whole entry): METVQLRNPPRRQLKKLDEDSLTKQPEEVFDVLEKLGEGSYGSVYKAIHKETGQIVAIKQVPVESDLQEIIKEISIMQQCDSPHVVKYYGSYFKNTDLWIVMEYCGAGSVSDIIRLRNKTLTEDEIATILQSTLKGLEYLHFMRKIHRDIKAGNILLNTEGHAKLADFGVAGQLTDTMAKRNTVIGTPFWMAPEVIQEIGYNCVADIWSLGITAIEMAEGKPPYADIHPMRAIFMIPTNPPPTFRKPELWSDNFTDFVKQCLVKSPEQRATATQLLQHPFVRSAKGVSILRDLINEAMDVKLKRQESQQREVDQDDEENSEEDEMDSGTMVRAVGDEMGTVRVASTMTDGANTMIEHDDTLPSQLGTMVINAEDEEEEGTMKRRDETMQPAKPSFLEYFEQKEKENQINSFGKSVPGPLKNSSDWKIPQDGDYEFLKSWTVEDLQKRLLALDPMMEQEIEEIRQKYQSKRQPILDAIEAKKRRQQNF
The conditions noted are these: at 0.1 µM.

Test [17] has as its target T4, Serine/threonine-protein kinase 4 (Homo sapiens). The conditions noted are these: at 1 µM.
Test [18] has as its target T5, Serine/threonine-protein kinase 3 (Homo sapiens) (UniProt Q13188).
T5 sequence (whole entry): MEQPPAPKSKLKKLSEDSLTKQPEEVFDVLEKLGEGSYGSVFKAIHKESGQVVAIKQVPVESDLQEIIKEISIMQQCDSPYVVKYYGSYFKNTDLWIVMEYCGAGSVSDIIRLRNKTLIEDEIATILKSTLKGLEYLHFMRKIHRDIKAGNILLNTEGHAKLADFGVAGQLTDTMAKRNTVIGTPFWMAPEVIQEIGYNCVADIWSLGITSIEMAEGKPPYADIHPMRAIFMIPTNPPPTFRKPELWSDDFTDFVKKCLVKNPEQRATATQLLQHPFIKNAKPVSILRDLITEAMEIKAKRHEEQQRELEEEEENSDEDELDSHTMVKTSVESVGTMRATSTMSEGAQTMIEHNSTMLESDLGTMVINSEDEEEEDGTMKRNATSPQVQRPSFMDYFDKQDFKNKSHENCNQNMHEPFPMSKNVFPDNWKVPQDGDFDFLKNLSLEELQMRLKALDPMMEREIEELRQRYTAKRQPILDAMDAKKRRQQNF
The conditions noted are these: at 0.1 µM.

Test [19] deals with T5, Serine/threonine-protein kinase 3 (Homo sapiens). The conditions noted are these: at 1 µM.
Test [20] deals with Serine/threonine-protein kinase 26 (Homo sapiens) (UniProt Q9P289). The conditions noted are these: at 0.1 µM.
Chain of Serine/threonine-protein kinase 26 (Homo sapiens) (Q9P289 2-416 limits assumed): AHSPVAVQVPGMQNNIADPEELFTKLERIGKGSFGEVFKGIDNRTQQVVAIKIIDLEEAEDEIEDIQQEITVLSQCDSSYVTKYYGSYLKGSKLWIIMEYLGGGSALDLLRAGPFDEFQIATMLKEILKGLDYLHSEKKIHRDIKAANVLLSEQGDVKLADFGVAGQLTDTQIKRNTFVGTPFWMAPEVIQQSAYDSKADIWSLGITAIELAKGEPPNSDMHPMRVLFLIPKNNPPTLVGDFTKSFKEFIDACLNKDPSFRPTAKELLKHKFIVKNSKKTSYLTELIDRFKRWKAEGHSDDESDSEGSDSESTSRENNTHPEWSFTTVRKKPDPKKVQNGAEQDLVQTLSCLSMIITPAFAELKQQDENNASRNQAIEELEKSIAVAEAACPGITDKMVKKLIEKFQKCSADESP

The structures appear in SMILES notation.

By inhibition is commonly meant the relative decrease from the control value, in per cent.

Chain of Misshapen-like kinase 1 (Homo sapiens) (Q8N4C8 whole entry, looked up): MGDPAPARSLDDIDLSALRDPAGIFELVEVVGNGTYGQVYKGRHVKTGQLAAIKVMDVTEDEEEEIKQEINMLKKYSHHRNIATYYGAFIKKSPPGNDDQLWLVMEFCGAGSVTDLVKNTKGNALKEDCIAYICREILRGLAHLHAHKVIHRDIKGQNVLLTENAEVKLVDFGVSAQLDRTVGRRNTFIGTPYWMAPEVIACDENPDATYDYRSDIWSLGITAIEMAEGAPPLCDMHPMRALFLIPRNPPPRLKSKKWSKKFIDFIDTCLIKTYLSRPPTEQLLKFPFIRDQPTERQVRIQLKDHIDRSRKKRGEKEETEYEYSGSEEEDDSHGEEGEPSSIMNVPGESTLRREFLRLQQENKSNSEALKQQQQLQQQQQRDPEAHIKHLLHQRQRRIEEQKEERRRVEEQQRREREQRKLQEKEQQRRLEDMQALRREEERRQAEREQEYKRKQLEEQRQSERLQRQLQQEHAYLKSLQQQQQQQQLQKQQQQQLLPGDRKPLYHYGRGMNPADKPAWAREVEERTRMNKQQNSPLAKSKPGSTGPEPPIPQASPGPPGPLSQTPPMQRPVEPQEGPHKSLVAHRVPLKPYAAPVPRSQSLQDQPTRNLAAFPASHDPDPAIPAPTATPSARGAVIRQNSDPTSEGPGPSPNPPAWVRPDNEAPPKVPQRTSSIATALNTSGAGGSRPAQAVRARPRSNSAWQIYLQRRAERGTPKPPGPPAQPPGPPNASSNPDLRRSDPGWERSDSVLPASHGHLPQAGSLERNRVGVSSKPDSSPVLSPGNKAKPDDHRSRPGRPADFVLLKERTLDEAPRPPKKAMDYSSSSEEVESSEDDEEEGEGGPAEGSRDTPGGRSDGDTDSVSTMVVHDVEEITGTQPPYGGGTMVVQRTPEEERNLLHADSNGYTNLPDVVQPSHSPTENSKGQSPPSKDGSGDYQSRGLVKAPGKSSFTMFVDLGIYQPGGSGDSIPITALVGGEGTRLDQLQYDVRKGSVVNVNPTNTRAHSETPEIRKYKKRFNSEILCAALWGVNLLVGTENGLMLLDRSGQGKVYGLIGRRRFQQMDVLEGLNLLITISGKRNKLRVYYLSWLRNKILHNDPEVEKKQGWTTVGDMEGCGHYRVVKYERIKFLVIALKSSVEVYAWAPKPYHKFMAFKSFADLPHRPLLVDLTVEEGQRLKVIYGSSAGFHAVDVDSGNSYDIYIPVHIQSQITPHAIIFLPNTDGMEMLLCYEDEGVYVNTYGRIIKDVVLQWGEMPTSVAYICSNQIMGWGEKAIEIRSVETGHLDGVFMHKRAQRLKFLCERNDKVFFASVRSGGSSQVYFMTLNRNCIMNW
Chain of Serine/threonine-protein kinase 10 (Homo sapiens) (O94804 whole entry, looked up): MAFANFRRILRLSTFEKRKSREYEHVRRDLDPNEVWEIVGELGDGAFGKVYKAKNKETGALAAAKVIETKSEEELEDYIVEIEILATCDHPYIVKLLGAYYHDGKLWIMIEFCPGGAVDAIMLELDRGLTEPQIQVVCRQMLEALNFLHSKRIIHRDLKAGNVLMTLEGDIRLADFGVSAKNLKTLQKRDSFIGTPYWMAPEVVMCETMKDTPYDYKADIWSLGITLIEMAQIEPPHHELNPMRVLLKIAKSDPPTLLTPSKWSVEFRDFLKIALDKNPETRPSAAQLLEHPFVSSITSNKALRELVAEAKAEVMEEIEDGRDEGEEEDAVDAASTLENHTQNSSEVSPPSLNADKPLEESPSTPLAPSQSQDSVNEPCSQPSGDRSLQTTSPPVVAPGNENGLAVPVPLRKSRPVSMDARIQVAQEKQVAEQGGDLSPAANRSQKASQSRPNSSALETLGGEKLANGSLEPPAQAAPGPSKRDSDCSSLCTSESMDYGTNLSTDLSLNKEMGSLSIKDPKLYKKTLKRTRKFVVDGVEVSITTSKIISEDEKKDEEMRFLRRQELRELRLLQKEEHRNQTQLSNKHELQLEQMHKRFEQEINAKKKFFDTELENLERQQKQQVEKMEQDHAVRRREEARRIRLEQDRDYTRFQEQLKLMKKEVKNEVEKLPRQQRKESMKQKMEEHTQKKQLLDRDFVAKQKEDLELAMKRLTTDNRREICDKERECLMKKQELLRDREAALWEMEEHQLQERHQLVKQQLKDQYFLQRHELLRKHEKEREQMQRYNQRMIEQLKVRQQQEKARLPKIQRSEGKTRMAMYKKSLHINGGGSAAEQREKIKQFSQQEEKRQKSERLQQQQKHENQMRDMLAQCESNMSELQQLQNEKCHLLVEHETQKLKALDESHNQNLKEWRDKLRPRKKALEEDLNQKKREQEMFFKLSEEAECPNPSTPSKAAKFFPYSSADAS

As for `COc1ccc(-c2nn3ncccc3c2-c2ccnc(Nc3cccc(C(F)(F)F)c3)n2)cc1`, the inhibition came out at 5.62% in [1]; 1.05% in [2]; 5.57% in test [3]; 1.98% in test [4]; 5.91% in test [5]; 6.76% in test [6]. Further, the inhibition in [7] was 12.3%; in test [8], 2.11%; in test [9], 1.6%; in test [10] it was 3.02%; in [11] it was 4.62%; in [12] it was 1.9%. The inhibition in [13] was 2.55%; in test [14] it was 5.18%; in [15] it was 5.08%; in test [16] it was 1.69%; in test [17], 2.89%; in test [18], 4.76%. The inhibition was 5.12% in test [19] and -0.3% in test [20].
Consider `CCS(=O)(=O)c1ccc(OC)c(Nc2nccc(N(C)c3ccc4c(C)n[nH]c4c3)n2)c1`, for which the inhibition in test [1] turned out to be 6.77%; in test [2] it was 3.25%; in [3] it was 7.33%; in [4], 6.61%; in test [5], 28.2%; in test [6], 43.4%. For the same compound, the inhibition in test [7] was 83%; in test [8], 0.17%; in test [9] it was 12.7%; in [10], 4.51%; in test [11] it was 15.6%; in test [12] it was 4.63%. For the same compound, the inhibition in test [13] was 5.1%; in test [14], 3.64%; in test [15], 11.7%; in test [16], 4.2%; in [17], 5.13%; in [18] it was 4.58%. Besides, the inhibition in test [19] is 5.24%; in test [20], -2.14%.
`Nc1nccc(-c2c(-c3ccc(F)cc3)ncn2CCCN2CCOCC2)n1`: the inhibition in test [1] was 8.99%; in test [2], 2.68%; in [3] it was 4.99%; in [4] it was 0.25%; in test [5], -2.92%; in [6], 3.38%. The inhibition in test [7] was 7.74%; in test [8] it was 2.02%; in test [9] it was -0.39%; in test [10] it was 3.81%; in test [11], 8.06%; in [12], 5.23%. Besides, the inhibition in [13] came to 4.45%; in test [14], 5.84%; in test [15] it was 7.98%; in [16] it was 3.71%; in [17], 5.25%; in [18] it was 4.5%. The inhibition in [19] is 5.71%; in test [20], -0.66%.
With `CCOc1nccc2c1nc(-c1nonc1N)n2CC`, the inhibition was 8.92% in test [1]; 5.61% in test [2]; 8.46% in test [3]; 2.28% in test [4]; -5.69% in test [5]; 11.5% in test [6]. Besides, the inhibition is 19.9% in [7]; 5.01% in test [8]; 10.6% in [9]; 3.98% in test [10]; 14.3% in [11]; 3.44% in test [12]. Besides, the inhibition amounted to 3.14% in test [13]; 5.33% in test [14]; 13.8% in test [15]; 12.1% in test [16]; 22.7% in [17]; 11.4% in test [18]. In addition, the inhibition in test [19] was 21.8%; in test [20], 0.4%.
Turning to `COc1cccc(-n2ncc3c(N/N=C/c4ccc(C)cc4)ncnc32)c1`, the inhibition amounted to 11.8% in test [1]; 4.27% in [2]; 6.65% in test [3]; 1.92% in test [4]; 4.66% in test [5]; 5.12% in [6]. For the same compound, the inhibition in [7] stood at 10.9%; in [8], 0.91%; in test [9], 4.23%; in test [10], 4.74%; in [11] it was 21%; in test [12] it was 4.05%. The inhibition turned out to be 3.78% in [13]; 7.18% in test [14]; 16.1% in test [15]; 5.34% in test [16]; 13.2% in [17]; 6.16% in [18]. Also, the inhibition is 11.4% in test [19] and -1.81% in test [20].
With `CCS(=O)(=O)c1ccc(OC)c(Nc2ncc(-c3cccc(OC)c3)o2)c1`, the inhibition was determined as 34.5% in test [1]; 2.15% in [2]; 5.4% in [3]; 1.61% in test [4]; 14.6% in test [5]; 4.31% in test [6]. The inhibition in [7] came to 8.64%; in test [8], 1.39%; in test [9], 6.14%; in test [10], 4.46%; in [11] it was 25.9%; in [12] it was 2.58%. For the same compound, the inhibition in test [13] is 3.57%; in [14], 5.68%; in test [15], 16.8%; in [16] it was 6.63%; in test [17], 10.6%; in [18] it was 6.69%. The inhibition was 7.22% in test [19] and -1.42% in [20].
With `NS(=O)(=O)c1ccc(N/N=C2\C(=O)Nc3ccc(Cl)cc32)cc1`, the inhibition in test [1] amounted to 26.8%; in test [2], 3.68%; in test [3] it was 6.25%; in test [4], 1.97%; in test [5], 5.64%; in [6], 6.82%. The inhibition is 6.74% in test [7]; 0.49% in test [8]; 3.26% in test [9]; 25.7% in test [10]; 75.5% in [11]; 5.27% in test [12]. For the same compound, the inhibition in test [13] came to 5.11%; in test [14] it was 18.5%; in test [15], 65.7%; in test [16] it was 21.2%; in test [17], 67.5%; in test [18], 16.8%. Further, the figures for the inhibition in [19] and in [20] were 56.9% and 1.38%, respectively.
